# Laboratory results taken from ChEMBL document CHEMBL3988442, “University of Dundee, Small-Polar-MMV Screening Library” (2021).
# The campaign covered roughly 53,000 compounds. About 900 (1.7%) showed an effect of 50% or more. Only a selection was taken, and strong results are over-represented in it overall.
# Test system: Mycobacterium tuberculosis
# Assay: Cornell - Phenotypic assay to identify agents that inhibit growth of Mycobacterium tuberculosis
# Format: functional
# Parameters: scale not given: direction of the effect not stated beside the values
# Conditions: 10 mM as filed; unlikely as a test dose
row,SMILES,Percent Effect [%]
1,CCn1cnnc1CNC(=O)c1cc(Cl)ccc1I,10.82
2,Cc1nc(O)cc(C2(C)CCCNC2)n1.Cl (stereo not drawn),37.37
3,CC(=O)Nc1cccc2c1ccn2CC(=O)Nc1n[nH]c(CC(C)C)n1,-27.06
4,O=C(CN(Cc1cccs1)c1ccc(F)cc1)NC1CCOCC1,47.86
5,CCC1CCCN(S(=O)(=O)c2cnc3onc(C)c3c2)C1 (stereo not drawn),54.72
6,Cc1noc(C)c1CN1C[C@@H](C(=O)O)[C@H](c2ccccc2)C1,23.54
7,O=C(Nc1ccccc1)c1ccc(NCc2ccncc2)nn1,71.71
8,O=C1CCCN1c1cccc(N2CCC(NCCc3cscn3)CC2)c1,24.64
9,Cc1cc2ccccc2n1CCC(=O)N1CCC[C@H]1C(N)=O,9.96
10,COCCCN(CCOC)C(=O)Nc1ccc(C)cc1C,-5.189
11,Cc1nccc(CN2Cc3nccn3CC2c2ccccc2)n1 (stereo not drawn),-4.199
12,COCCN1CCC(c2cncc(N(C)C)n2)CC1,-17.24
13,Cc1noc(Cl)c1CC(=O)N1CCCC1Cn1cccn1 (stereo not drawn),17.08
14,Br.Cc1ccc(N(CC(=O)c2ccc(Br)cc2)C2=NCCCCC2)cc1,102.8
15,O[C@@H]1CN(c2nc3ccccc3o2)CC[C@H]1c1ccc2c(c1)OCO2,1.12
16,COC(=O)c1cnc(C(=O)N(c2ccc(OC)c(F)c2)C(C)C)cn1,77.94
17,CCS(=O)(=O)Nc1ccn(Cc2ccc(F)cc2Cl)n1,28.06
18,c1ccc2c(c1)CCN(c1nc(-c3ccncc3)nc3c1CCNC3)C2,18.38
19,O=C(NCCc1cc(N2CCOCC2)nc(NC2CC2)n1)C1CC1,33.35
20,Cc1cnn(CC2CN(CC(=O)N(C)Cc3cnn(C)c3)CCO2)c1 (stereo not drawn),-28.01
21,Cc1cccc(C)c1NC(=O)CC(CN1CCN(C)CC1)C(=O)O (stereo not drawn),68.43
22,NC1(c2nc(-c3cccs3)cc(=O)[nH]2)CCCC1,-47.24
23,COc1ccc(-c2nnc(SC(C)C(=O)NC3CCCC3)[nH]2)c(OC)c1 (stereo not drawn),-11.32
24,CCCc1cncnc1N1CCC(NCc2ccncc2)CC1,-49.68
25,Cn1cc(NC(=O)C2CC(=O)N(c3n[nH]c4cccc(F)c34)C2)cn1 (stereo not drawn),-30.85
26,O=C(Cc1cccs1)NCc1ccnc(C2CCCOC2)n1 (stereo not drawn),6.218
27,CCN(C(=O)Cc1ccc(NCc2nccn2C)cc1)c1ccccc1,9.386
28,Cc1cc(N2CCCC2c2nnc3n2CCCCC3)nc(N)n1 (stereo not drawn),-31.59
